Compounds without any hit were thinned out: in the full panel of roughly 79,000, 15% have a hit. Values without a mark were called inactive. The source made the active and inactive calls. Rule as the data show it: active = growth inhibition above about 70%; inactive = the rest.
What was measured:
[1] = NCI Yeast Anticancer Drug Screen. Data for the rad50 strain (AID 155);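 also: 0% = growth of vehicle-only cultures of the same strain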; details: S. cerevisiae rad50 strain growth inhibition, stronger effect = higher value
Procedure, shortened: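 Compounds were tested on a yeast strain with an engineered DNA damage repair alteration; the reported value is growth inhibition normalised to vehicle treatment.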

[2] = NCI Yeast Anticancer Drug Screen. Data for the mec2-1 strain (AID 157); details: S. cerevisiae mec2-1 strain, stronger effect = higher value
Procedure, shortened: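 Compounds were applied to mec2-1 yeast cells. Their growth was then compared with that of vehicle-treated cultures to give growth inhibition.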

[3] = NCI Yeast Anticancer Drug Screen. Data for the sgs1 mgt1 strain (AID 161);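 also: 0% = growth of cultures given vehicle only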; details: S. cerevisiae sgs1 mgt1 strain, stronger effect = higher value
Procedure, shortened: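 Percent growth inhibition was derived by comparing compound-exposed mutant yeast with vehicle-exposed cultures. The strain carries alterations in DNA damage repair.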

[4] = NCI Yeast Anticancer Drug Screen. Data for the cln2 rad14 strain (AID 165);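 also: 0% = growth equal to vehicle treated cultures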; details: S. cerevisiae cln2 rad14 strain, stronger effect = higher value
Procedure, shortened: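 Strain: cln2 rad14 yeast, altered in cell cycle control and DNA damage repair. Read-out: growth inhibition vs vehicle.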

[5] = NCI Yeast Anticancer Drug Screen. Data for the bub3 strain (AID 167); details: S. cerevisiae bub3 mutant strain, stronger effect = higher value
Procedure, shortened: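 Growth of a checkpoint-deficient yeast mutant is measured after compound exposure. Values represent inhibition relative to vehicle.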

[6] = NCI Yeast Anticancer Drug Screen. Data for the mlh1 rad18 strain (AID 175); details: S. cerevisiae mlh1 rad18 strain growth inhibition, stronger effect = higher value
Procedure, shortened: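 A repair-deficient yeast strain is exposed to test compound, and growth is scored relative to vehicle-treated controls.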

[7] = at 5.0 µM (retest, dose inferred, filed as 0.5)
[8] = at 50.0 µM (retest, dose inferred, filed as 5.0)

SMILES | growth inhibition [1, 7] | growth inhibition [1, 8] | growth inhibition ([1]; at 50.0 µM) | growth inhibition [2, 7] | growth inhibition [2, 8] | growth inhibition ([2]; at 50.0 µM) | growth inhibition [3, 7] | growth inhibition [3, 8] | growth inhibition ([3]; at 50.0 µM) | growth inhibition [4, 7] | growth inhibition [4, 8] | growth inhibition ([4]; at 50.0 µM) | growth inhibition [5, 7] | growth inhibition [5, 8] | growth inhibition ([5]; at 50.0 µM) | growth inhibition [6, 7] | growth inhibition [6, 8] | growth inhibition ([6]; at 50.0 µM)
c1nc2nc(N3CCOCC3)nc(N3CCCCC3)c2[nH]1 | -22% | -14% | -1.35% | -18% | -18% | 3.25% | 2% | 2% | 2.45% | -2% | 0% | 6.7% | -1% | -9% | -43.2% | -19% | 10% | -0.15%
CCCCCCCCCCCC(=O)NC(CCC(=O)O)C(=O)O (stereo not given) | 4% | -2% | -6.05% | -19% | -12% | -8% | -3% | -1% | 5.95% | -5% | -9% | 49.4% | -7% | 0% | -2.15% | -18% | -8% | 5.1%
CCCCCCCCCCCCCCCC(=O)N(CCCN(CC)CC)C(C)CCCN(CC)CC (stereo not given) | 90% (active) | 98% (active) | 60.1% | 28% | 99% (active) | 71.9% (active) | 51% | 99% (active) | 44.9% | 36% | 99% (active) | 76.4% (active) | 53% | 99% (active) | 19.6% | 85% (active) | 97% (active) | 17.7%
O=S(=O)(CCCCl)SCCCCl | 11% | 99% (active) | 99.4% (active) | 15% | 99% (active) | 99.5% (active) | 18% | 100% (active) | 99.5% (active) | 23% | 99% (active) | 99.7% (active) | 22% | 100% (active) | 99.7% (active) | 19% | 99% (active) | 99.5% (active)
C1CNC(CCNCCSCCNCCC2=NCCN2)=N1 | 10% | 90% (active) | 95.1% (active) | 1% | 75% (active) | 84.2% (active) | 5% | 87% (active) | 91.9% (active) | 5% | 72% (active) | 83.2% (active) | -2% | 89% (active) | 93.5% (active) | 1% | 91% (active) | 94.3% (active)
O=C(NCCCN1CC2CCCC2C1)C(C1CCCCC1)C1CCCCC1 (stereo not given) | -5% | 94% (active) | 99.6% (active) | -12% | 76% (active) | 99.5% (active) | -9% | 92% (active) | 99.5% (active) | 0% | 98% (active) | 99.2% (active) | -22% | 99% (active) | 99.5% (active) | -3% | 96% (active) | 99.5% (active)
C/C=C/c1cc2c(cc1O)CC[C@@H]1[C@@H]2CC[C@]2(C)[C@@H](O)CC[C@@H]12 | 25% | 97% (active) | 89% (active) | 12% | 98% (active) | 92% (active) | 11% | 97% (active) | 90.7% (active) | 6% | 97% (active) | 92.7% (active) | 22% | 99% (active) | 91.3% (active) | 24% | 97% (active) | 86.7% (active)
COc1cc(C)c2sc3ccccc3c(=O)c2c1NCCCN(C)C | 1% | 51% | 72.3% (active) | -4% | -6% | 37% | -2% | 58% | 70.3% (active) | -4% | 51% | 14.6% | 0% | 53% | 27.1% | -3% | 54% | 95.3% (active)
CC(=O)[O-].[Mn+3].[O-]c1ccc(Cl)cc1C=NCCN=Cc1cc(Cl)ccc1[O-] | -2% | 92% (active) | 98.8% (active) | -3% | 66% | 98.5% (active) | 6% | 87% (active) | 98.6% (active) | 8% | 89% (active) | 89.2% (active) | 16% | 98% (active) | 98.2% (active) | -1% | 93% (active) | 98.6% (active)
CCCC/C=C(/CCCNCCCC)[Si](C)(C)C | 70% (active) | 97% (active) | 91.8% (active) | 72% (active) | 99% (active) | 93.7% (active) | 90% (active) | 99% (active) | 94.2% (active) | 73% (active) | 98% (active) | 92.8% (active) | 90% (active) | 99% (active) | 92.7% (active) | 91% (active) | 98% (active) | 91.9% (active)

Source: PubChem BioAssay (NCI)
